Assay outcomes from PubChem BioAssay.
Hits are enriched below; roughly 0.5% of the tested compounds scored in any of these assays.
TRPML1 inh: qHTS for Inhibitors of the Human Mucolipin Transient Receptor Potential 1 (TRPML1); Mucolipin-1 (Homo sapiens), Q9GZU1; TRPML1-inducible cells, Ca2+ dye fluorescence, FDSS; active compounds read low; inhibition of EC80 agonist-evoked calcium signal; activity change, negative = inhibition, % (no concentration beside the values); 390,000 compounds, 0.02% hits; in the data active = activity change below about -50%; inconclusive = between about -30% and that limit;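 also: stimulus is agonist 54-4 at its EC80 concentration; % is scaled to controls: 0 for no effect and ±100 for the full control effect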
Target sequence (Q9GZU1 whole entry, looked up): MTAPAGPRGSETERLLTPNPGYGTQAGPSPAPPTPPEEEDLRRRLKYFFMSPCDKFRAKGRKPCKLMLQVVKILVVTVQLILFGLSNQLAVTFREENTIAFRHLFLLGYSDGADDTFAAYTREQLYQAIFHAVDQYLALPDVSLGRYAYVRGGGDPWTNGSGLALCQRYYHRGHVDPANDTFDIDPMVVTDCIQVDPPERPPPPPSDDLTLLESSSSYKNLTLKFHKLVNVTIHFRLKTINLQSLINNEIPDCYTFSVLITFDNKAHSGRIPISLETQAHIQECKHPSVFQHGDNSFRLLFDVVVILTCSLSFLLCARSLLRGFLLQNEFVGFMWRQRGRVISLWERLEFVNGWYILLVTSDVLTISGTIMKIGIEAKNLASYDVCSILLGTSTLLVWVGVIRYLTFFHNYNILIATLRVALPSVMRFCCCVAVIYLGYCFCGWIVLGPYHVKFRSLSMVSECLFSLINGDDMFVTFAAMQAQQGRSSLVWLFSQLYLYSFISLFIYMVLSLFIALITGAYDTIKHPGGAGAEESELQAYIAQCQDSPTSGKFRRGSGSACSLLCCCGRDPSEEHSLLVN
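TRPML1-DL cells, Tet-induced overnight (~16 h, 37 °C) at 1,500 cells/well, were loaded with Ca8 no-wash dye plus quencher for 45-90 min at room temperature. Compounds were pinned during FDSS kinetic reading; agonist 54-4 at EC80 (4 uM final) then added.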
RGS4 inhibitor: Inhibitors of Regulator of G Protein Signaling (RGS) 4: qHTS. Regulator of G-protein signaling 4 (Homo sapiens), P49798. Transcreener GDP fluorescence polarization, RGS4-accelerated GTP hydrolysis. Potency, µM (highest dose often 114 µM), for inactives: at the highest dose activity change, negative = inhibition, most hits filed as inhibitors. 390,000 compounds, 0.039% hits. AID 504845, 2011; also: potency is read from the fitted curve at half-maximal effect; % is scaled to controls: 0 for no effect and ±100 for the full control effect; nearly all actives have a fitted effect of over 75% in size
Target sequence (P49798 whole entry, looked up): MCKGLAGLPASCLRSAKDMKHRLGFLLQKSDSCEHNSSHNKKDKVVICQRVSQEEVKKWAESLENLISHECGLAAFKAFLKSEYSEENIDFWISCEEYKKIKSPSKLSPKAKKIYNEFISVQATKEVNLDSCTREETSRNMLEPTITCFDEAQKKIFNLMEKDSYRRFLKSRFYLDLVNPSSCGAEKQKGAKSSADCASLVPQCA
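MLSMR compounds (23 nl, pin-transferred) preincubated 10 min at room temperature with a 500nM (2x) first reagent, then RGS4 at 900nM (2x) plus Transcreener GDP mix added; fluorescence polarization (620/688 nm) read before and after 90 min at 30 °C.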
TRPV1 agonist: HTS Assay for Compounds that Act as Agonists of the Vanilloid Receptor 1 | AID 540275, 2011 | TRPV1-expressing cells, Fluo-8 calcium influx, agonist mode | activation, % at 8.33 µM | 320,000 compounds, 0.19% hits; in the data active = activation above about 80%; inconclusive = between about 30% and that limit; also: 0% is about no effect
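TRPV1-expressing cells were cultured overnight at 35.5C and loaded with Fluo-8 calcium dye for 40 to 90 min at room temperature. After a 10 s baseline, compound was added and calcium influx was read kinetically for 3 min (ex 480/em 520 nm).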
TRPML1 ag: qHTS for Agonists of the Human Mucolipin Transient Receptor Potential 1 (TRPML1); Mucolipin-1 (Homo sapiens), Q9GZU1; TRPML1-expressing cells, Ca2+ dye fluorescence, FDSS; activation, % (concentration not given with the values); 410,000 compounds, 0.12% hits; AID 624414, 2012; in the data active = activation above about 50%; inconclusive = mostly about 30% to 49%; also: 0% is about no effect
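Calcium fluorescence on an FDSS kinetic reader gave the read-out. Tet-induced TRPML1-DL cells were plated overnight, dye-loaded (Ca8 with quencher, 45-90 min, room temperature, dark), then read 110 s after compound addition, and again 110 s after 4uM final 54-4 (EC80).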
A-T KAP1 phos: qHTS Assay for Identifying a Potential Treatment of Ataxia-Telangiectasia; AID 485349, 2010; Potency, µM (titrated, usually from 57.5 µM), inactives show at the highest dose activation, most hits filed as activators; 320,000 compounds, 0.19% hits; F2112 A-T fibroblasts, KAP-1 phosphorylation AlphaLISA; neocarzinostatin DNA damage 30 min before lysis; also: potency is read from the fitted curve at half-maximal effect; % of control where 0% means no effect; nearly all actives have a fitted effect of over 45% in size
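hTERT-immortalized A-T patient fibroblasts (F2112), 500 cells/well in OPTI-MEM, 1% FBS, got compounds for 60 min, then NCS for 30 min at 37C. Lysates were then assayed for phospho-KAP-1 by AlphaLISA (anti-pKAP1 donor, anti-KAP1 acceptor beads), 6 hr at 25C.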
TRPV1 PAM: HTS Assay for Compounds that Act as Potentiators of the Vanilloid Receptor 1; Transient receptor potential cation channel subfamily V member 1 (Homo sapiens), Q8NER1; TRPV1-expressing cells, Fluo-8 calcium influx, capsaicin EC20 potentiation; potentiation, % at 8.33 µM; 320,000 compounds, 0.02% hits; AID 540277, 2011; in the data active = potentiation above about 80%; inconclusive = between about 30% and that limit; also: 0% is about no effect
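Cells expressing TRPV1 were dye-loaded with Fluo-8 and read kinetically: 10 s baseline, 3 min after compound (agonist portion), then 2 min after EC20 capsaicin (allosteric enhancer portion). Calcium-bound dye fluorescence at 480/520 nm.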
Active calls of the source: *; ? = inconclusive; / = no result shown; ! = a repeat was not active; [ ] = another dose, or the depositor's remark. Unless noted, calls follow the shape of the dose curve; as a rule, active = well fitted curve in the direction sought with a large enough effect; inconclusive = small, poorly fitted or top-dose-only effect, or another doubt; inactive = no such curve, though single readings can be large; an effect the other way counts as inactive or inconclusive.

SMILES | TRPML1 inh | RGS4 inhibitor | TRPV1 agonist | TRPML1 ag | A-T KAP1 phos | TRPV1 PAM
O=C(/C=C/c1cc(Br)ccc1F)Nc1cccnc1 | 5 | -16% | 80* | 0 | -1% | 8
O=C(O)c1sc2cccc(Cl)c2c1Cl | 1 | ? | 83* | 0 | -1% | -8
O=C(/C=C/c1ccc(Cl)cc1)NCc1ccncc1 | 3 | 3% | 82* | 1 | -10% | -7
CCN1C(=O)/C(=C/c2ccc(N3CCCC3)cc2)NC1=S | -16 | -29% | ? | 64* | -13% | -5
CC1(C)CC(=O)C(N=Nc2cccc(S(=O)(=O)N3CCOCC3)c2)=C(O)C1 | -6 | 4% | 17 | 1 | 18µM* | -36
Cc1ccc(S(=O)(=O)c2cc3ccc(O)cc3oc2=O)cc1C | -1 | 9% | 6 | 4 | 20µM* | 10
COc1cccc(C(=O)Nc2nc3ccccc3s2)c1 | 7 | -1% | 15 | 0 | 12% | -10
CCCCC(=O)NC(=S)Nc1ccccc1N1CCCCC1 | -11 | -29% | 19 | 1 | 22% | 0
Cc1nn(-c2ccccc2)c(C)c1/C=N/n1c(-c2ccccc2Br)n[nH]c1=S | -69* | -33% | 21 | 3 | 4% | -5
Fc1ccc(/C=C\c2nccc3c2[nH]c2ccccc23)cc1 | 31 | -16% | ? | 1 | 9% | -10
CN1C(C(=O)NCC2CC2)CC2Cn3c(nc4cc(Cl)c(Cl)cc43)C21 (stereo unspecified) | -7 | 5% | 2 | -1 | 35µM* | -4
CCCNC(=S)N1CCC(C(=O)c2ccc(Cl)cc2)CC1 | 6 | 12% | ? | 0 | 12% | -8
CC(C)C[C@@H](CN1CCCC1CN1C(=S)NC[C@@H]1Cc1ccc(O)cc1)N1C[C@H](Cc2ccc(O)cc2)N(CC2CCCCCC2)C1=S (stereo partly specified) | -2 | 1% | / | -1 | / | /
CCOc1ccc2ccccc2c1CNc1nnnn1C | -6 | 12% | 5 | 0 | 3% | -3
CN(Cc1ccccc1)C(=O)COC(=O)c1cc(S(=O)(=O)N(C)C)ccc1N1CCCC1 | 0 | -14% | -1 | 1 | -3% | 3
CCOC(=O)[C@H]1[C@H]2COc3ccc(OC)cc3[C@@H]2N2C(=O)c3ccc(C)cc3NC(=O)[C@@]12C | -5 | 16% | 0 | -1 | -21% | ?
Oc1ccc(-c2csc(Nc3ncccn3)n2)c(O)c1 | -5 | -17% | -2 | 0 | -3% | 10
Cc1nnc(NC(=O)c2sc3nc(-c4cccs4)cc(C(F)(F)F)c3c2N)s1 | 19 | -50% | 18 | 52* | -1% | 1
OCc1ccc(-c2nn(Cc3ccccc3)c3ccccc23)o1 | -1 | 24µM*! | -2 | 0 | 19% | 2
OCC1OC(Oc2c[nH]c3ccccc23)C(O)C(O)C1O (stereo unspecified) | -2 | -53% | -3 | 0 | 28µM* | 0
Cc1ccc(-c2csc(NC(=O)N3CCOCC3)n2)cc1 | -25 | -3% | ? | 1 | -3% | -1
CCN(CC)c1ccc(NC(=O)c2ccc3c(c2)OCO3)cc1 | 1 | -28% | 83* | 1 | -2% | -11
COc1ccc(C2=NN(c3ccc(C(=O)O)cc3)C(c3ccc(OC)c(OC)c3)C2)cc1 (stereo unspecified) | 10 | -41% | 2 | 0 | 28µM* | 3
COc1ccc(CCNC(=O)CC(NC(=O)c2ccccc2Cl)c2ccccc2)cc1 (stereo unspecified) | -15 | 26% | -1 | -1 | 4% | 1
COc1ccc(C(=O)Nc2ccc(C3(C#N)CCCC3)cc2)cc1 | -2 | 1% | 89* | 0 | 3% | -29
SMILES | TRPML1 inh | RGS4 inhibitor | TRPV1 agonist | TRPML1 ag | A-T KAP1 phos | TRPV1 PAM
Cn1c(=O)c2c(nc3sccn32)n(C)c1=O | 14 | -14% | 2 | 0 | 1% | 88*
CC(C)(C)c1ccc(C(=O)Nc2cccc(-n3cnnn3)c2)cc1 | 8 | 12% | 80* | 0 | -5% | -1
C=CC[C@H](CC(=O)N(CCO)Cc1ccccc1)C(=O)N[C@@H](COC(=O)[C@H](CC=C)CC(=O)OC(C)(C)C)Cc1c[nH]c2ccccc12 | -5 | -26% | / | 1 | -6% | /
Cc1ccc(S(=O)(=O)CCC(=O)N(C)c2c(N)n(Cc3ccccc3)c(=O)[nH]c2=O)cc1 | -4 | -15% | 3 | 6 | -1% | -15
CCOc1ccc2nc(SCC(=O)Nc3ccc(S(=O)(=O)N4CCCC4)cc3)c(C)cc2c1 | 4 | 7% | 0 | 1 | 27% | -9
COc1ccc(CNS(=O)(=O)c2ccc3c(c2)N(C)CCO3)cc1 | -15 | -1% | 9 | 0 | 0% | 8
COc1ccc(C)cc1NC(=O)Nc1cc(C(=O)NCc2ccc(C)cc2)ccc1N1CCCC1 | -2 | 8% | / | 1 | / | /
Cc1cc(N2CCC(C)CC2)c(F)cc1[N+](=O)[O-] | -6 | 2% | 4 | 1 | -3% | -16
CC(=O)Nc1ccc(C(=O)OCC(=O)N(C)C2CCCCC2)cc1 | 17 | -27% | 4 | 1 | -1% | -5
CCC(C)NC(=O)C1=CCN(S(=O)(=O)c2ccc(C)cc2)CC1 (stereo unspecified) | -54* | -25%[56.9 µM] | -3 | 0 | 0% | 4
O=C(NCc1ccncc1)[C@@H]1CCCN1C(=O)[C@@H]1CCCN1 | / | / | / | 0 | / | /
COc1cc(CNC(=O)CCCC(=O)c2ccccc2)cc(OC)c1OC | -18 | ? | 0 | 1 | -7% | 3
CCCCCCCCCCCCCCCC[n+]1ccc(/C=C/c2c[nH]c3ccccc23)cc1 | / | / | / | 16 | / | /
CCc1ccc(/C=N/NC(=O)c2c[nH]c3ccccc23)s1 | -1 | 17% | 85* | 3 | -5% | -14
O=C(CCC(=O)N1CCCC(Nc2ccccc2)C1)c1ccc(F)cc1 (stereo unspecified) | 2 | 7% | 86* | -1 | 0% | -5
O=C(Nc1ncc2c(n1)CC(c1cccc(Cl)c1)CC2=O)c1ccco1 (stereo unspecified) | -21 | -36% | 30 | 0 | 13µM* | -23
CCn1c(=N)n(CC(=O)c2ccc(Cl)c(Cl)c2)c2ccccc21 | 22 | 1% | -1 | 1 | 28µM* | 2
